The subject of one experiment is THP-1. Description: THP-1 cell loss relative to DMSO control; higher = more host cell loss (toxicity); extreme values may be limits of the assay. The settings on record: 10 µM; 4 days; infection: M. tuberculosis H37Rv. The protocol:
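OICR kinase inhibitor library screened in duplicate at 10 uM against M. tuberculosis-infected THP-1 macrophages, 4 days at 37 C. THP-1 cell loss (cytotoxicity or loss of adherence) was quantified from Hoechst-stained nuclei counts by high-content imaging and normalised to the 1% DMSO control; 100 = complete loss of host cells.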

Experiment [1] relates to THP-1 macrophages infected with Mycobacterium tuberculosis H37Rv. The experiment can be described thus: intracellular M.tb growth inhibition relative to DMSO (0) and 4 uM bedaquiline (100); higher = stronger inhibition of intracellular bacterial growth. The following applies: 10 µM; 4 days. The method, then:
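OICR kinase inhibitor library screened in duplicate at 10 uM against THP-1 macrophages (PMA-differentiated) infected with M. tuberculosis H37Rv-pTEC27 (tdTomato RFP), 4 days at 37 C. Rows with complete host cell loss (placeholder inhibition 0, cell loss 100) were removed.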

Structures can show the parent of a compound that is named as a salt. ± gives the standard deviation.

In the experiment with THP-1, `CNC(=O)c1cc(Oc2ccc(NC(=O)Nc3ccc(Cl)c(C(F)(F)F)c3)cc2)ccn1` [Sorafenib] had a THP-1 cell loss of 100%. Regarding `Cc1cc(Nc2nc(N[C@@H](C)c3ccc(F)cc3)c(C#N)cc2F)n[nH]1`, the THP-1 cell loss with THP-1 was 39 ± 9.1%. Moreover, the “intracellular M.tb growth inhibition” value in experiment [1] is -124 ± 150%. With `CS(=O)(=O)N1CCN(Cc2cc3nc(-c4cccc5[nH]ncc45)nc(N4CCOCC4)c3s2)CC1` [GDC-0941 bismesylate], the THP-1 cell loss in the experiment on THP-1 was 38 ± 2.2%. For the same compound, the “intracellular M.tb growth inhibition” value in experiment [1] turned out to be 56 ± 26%. As for `CN(C)S(=O)(=O)c1ccc2c(c1)/C(=C/c1cc3c([nH]1)CCCC3)C(=O)N2`, the THP-1 cell loss in the experiment on THP-1 is 7.5 ± 1.4%. In experiment [1], the “intracellular M.tb growth inhibition” value is -51.7 ± 62%. In the experiment with THP-1, `C=CC(=O)Nc1cc2c(Nc3ccc(F)c(Cl)c3)ncnc2cc1OCCCN1CCOCC1` displayed a THP-1 cell loss of 100%. In the experiment on THP-1, `COc1cc2nccc(Oc3ccc(NC(=O)NC4CC4)c(Cl)c3)c2cc1C(N)=O` showed a THP-1 cell loss of 20.6 ± 14%. The “intracellular M.tb growth inhibition” value in experiment [1] is -42.3 ± 140%. `O=C(NOCC1CC1)c1cc(Br)c(F)c(F)c1Nc1ccc(I)cc1Cl` showed a THP-1 cell loss in the experiment on THP-1 of 55.1 ± 9.2%. Take `COc1cc2ncnc(Nc3ccc(Cl)cc3F)c2cc1OC`: in the experiment with THP-1, the THP-1 cell loss is 0.676 ± 0.63%. Moreover, in experiment [1], the “intracellular M.tb growth inhibition” value is 48.4 ± 20%. Compound `O=C1NC(=O)[C@@H](c2cn3c4c(cccc24)CCC3)[C@@H]1c1c[nH]c2ccccc12` registered a THP-1 cell loss in the experiment with THP-1 of 43.4 ± 7.2%. Besides, the “intracellular M.tb growth inhibition” value in experiment [1] is -118 ± 200%. `COc1nccc(-c2c(-c3ccc(F)cc3)ncn2C2CCNCC2)n1`: the THP-1 cell loss in the experiment on THP-1 stood at 4.97 ± 0.45%. On to `Cc1cc(C=C2C(=O)C=CC2=O)cc(C)c1O`, for which, in the experiment on THP-1, the THP-1 cell loss is 1.15 ± 1.6%. The “intracellular M.tb growth inhibition” value in experiment [1] is -63.7 ± 80%. Taken in the same sequence, the figures for `O=C1NCc2c1c1c3ccccc3[nH]c1c1[nH]c3ccccc3c21` were 35.8 ± 3.5% and 37.2 ± 30%.

In turn, `Cc1nc(N)sc1-c1ccnc(Nc2ccc(N3CCOCC3)cc2)n1` gave a THP-1 cell loss in the experiment with THP-1 of 74.97 ± 0.66%. In addition, in experiment [1], the “intracellular M.tb growth inhibition” value was 13.1 ± 18%.

In the experiment on THP-1, `CN(C)C/C=C/C(=O)Nc1cc2c(Nc3ccc(F)c(Cl)c3)ncnc2cc1O[C@H]1CCOC1` displayed a THP-1 cell loss of 77.6 ± 2.9%. `Cc1ccc(NC(=O)c2ccc(CN3CCN(C)CC3)cc2)cc1Nc1nccc(-c2cccnc2)n1` [Imatinib (free base)] gave a THP-1 cell loss in the experiment on THP-1 of 3.31 ± 4.7%. Further, the “intracellular M.tb growth inhibition” value in experiment [1] amounted to 33.2 ± 16%.

For the compound `COc1ccc(-c2ccc3c(N4CCOC[C@@H]4C)nc(N4CCOC[C@@H]4C)nc3n2)cc1CO`, the THP-1 cell loss in the experiment on THP-1 came out at 40.8 ± 2.5%. Moreover, the “intracellular M.tb growth inhibition” value in experiment [1] was -202 ± 240%. In the case of `Cn1cc(/C=C2\C(=O)Nc3cccnc32)c2ccccc21`, the THP-1 cell loss in the experiment with THP-1 is 41.8 ± 0.73%. The “intracellular M.tb growth inhibition” value in experiment [1] is -49.9 ± 14%. The compound `COc1cc2ncnc(Nc3ccc(O)cc3)c2cc1OC` [Janex-1] displayed a THP-1 cell loss with THP-1 of 10.7 ± 0.54%. Moreover, in experiment [1], the “intracellular M.tb growth inhibition” value is -138 ± 210%. Compound `O=S(=O)(NCCNC/C=C/c1ccc(Br)cc1)c1cccc2cnccc12` [H 89 dihydrochloride] yielded a THP-1 cell loss in the experiment on THP-1 of 10 ± 2.1%. Turning to `C=CC[C@@H]1/C=C(\C)C[C@H](C)C[C@H](OC)[C@H]2O[C@@](O)(C(=O)C(=O)N3CCCC[C@H]3C(=O)O[C@H](/C(C)=C/[C@@H]3CC[C@@H](O)[C@H](OC)C3)[C@H](C)[C@@H](O)CC1=O)[C@H](C)C[C@@H]2OC`, in the experiment with THP-1, the THP-1 cell loss is 0%. Also, the “intracellular M.tb growth inhibition” value in experiment [1] stood at 42 ± 7.7%. `FC(F)c1nc2ccccc2n1-c1nc(N2CCOCC2)nc(N2CCOCC2)n1`: the THP-1 cell loss in the experiment on THP-1 came out at 35.9 ± 1.9%. The compound `O=C(C=Cc1ccccc1)NC(NC(=S)Nc1ccc(Cl)cc1)C(Cl)(Cl)Cl` (stereo not drawn) returned a THP-1 cell loss in the experiment on THP-1 of 63.6 ± 52%. Further, the “intracellular M.tb growth inhibition” value in experiment [1] worked out at 12.9 ± 18%. `Cc1cc(Nc2ncc3cc(-c4c(Cl)cccc4Cl)c(=O)n(C)c3n2)ccc1F` came in with a THP-1 cell loss with THP-1 of 88.1 ± 17%. In the experiment with THP-1, `NCC(=O)Nc1ccc(-n2nc(C(F)(F)F)cc2-c2ccc3c(ccc4ccccc43)c2)cc1` registered a THP-1 cell loss of 33.1 ± 2.5%. The “intracellular M.tb growth inhibition” value in experiment [1] was 92.3 ± 8.1%. On to `O=C(O)c1ccc2c3c1cccc3c(=O)n1c3ccccc3nc21` [STO-609 acetic acid], for which, in the experiment with THP-1, the THP-1 cell loss turned out to be 35.7 ± 5.5%. Further, the “intracellular M.tb growth inhibition” value in experiment [1] is -29.1 ± 36%.

`CN1CCN(c2ccc3nc(-c4c(N)c5c(F)cccc5[nH]c4=O)[nH]c3c2)CC1` [Dovitinib]: the THP-1 cell loss in the experiment on THP-1 was found to be 100%. For the compound `O=c1c(O)c(-c2ccc(O)c(O)c2)oc2cc(O)cc(O)c12` [Quercetin], in the experiment with THP-1, the THP-1 cell loss turned out to be 12.8 ± 2.6%. For the same compound, the “intracellular M.tb growth inhibition” value in experiment [1] was -5.54 ± 46%. The compound `Cc1[nH]c(/C=C2\C(=O)Nc3ccc(S(=O)(=O)N(C)c4cccc(Cl)c4)cc32)c(C)c1C(=O)N1CCN(C)CC1` returned a THP-1 cell loss in the experiment with THP-1 of 65.8 ± 13%. Further, the “intracellular M.tb growth inhibition” value in experiment [1] stood at 41.9 ± 66%. Take `CCn1c(-c2nonc2N)nc2cnc(Oc3cccc(NC(=O)c4ccc(OCCN5CCOCC5)cc4)c3)cc21`: the THP-1 cell loss in the experiment on THP-1 turned out to be 83.5 ± 23%. Besides, the “intracellular M.tb growth inhibition” value in experiment [1] was 54.4 ± 77%. Regarding `Nc1nccc(-c2c(-c3ccc(F)cc3)ncn2C2CCCCC2)n1`, the THP-1 cell loss in the experiment on THP-1 is 75 ± 8.6%. Besides, the “intracellular M.tb growth inhibition” value in experiment [1] was determined as 42.4 ± 13%. The compound `C[C@@H](N)[C@H]1CC[C@H](C(=O)Nc2ccncc2)CC1` came in with a THP-1 cell loss in the experiment with THP-1 of 15.7 ± 22%. Moreover, the “intracellular M.tb growth inhibition” value in experiment [1] was -59.3 ± 110%. In the experiment on THP-1, `Cn1cnc2c(F)c(Nc3ccc(Br)cc3Cl)c(C(=O)NOCCO)cc21` gave a THP-1 cell loss of 82.3 ± 9.6%. The “intracellular M.tb growth inhibition” value in experiment [1] came to 6.79 ± 5.7%. The matching figures for `C=CC(=O)Nc1cccc(Oc2nc(Nc3ccc(N4CCN(C)CC4)cc3OC)ncc2Cl)c1`: 42.4 ± 7.4% and -39 ± 120%. Compound `Cn1cc(-c2ccc3nnc(C(F)(F)c4ccc5ncccc5c4)n3n2)cn1` showed a THP-1 cell loss in the experiment with THP-1 of 13.4 ± 19%. The “intracellular M.tb growth inhibition” value in experiment [1] is -109 ± 120%. As for `COc1ccc(OC)c2c(=S)c3ccccc3[nH]c12`, the THP-1 cell loss with THP-1 worked out at 9.79 ± 3.8%. Moreover, the “intracellular M.tb growth inhibition” value in experiment [1] is -14.9 ± 44%. The matching figures for `COc1cc(OC)c(/C=C/S(=O)(=O)Cc2ccc(OC)c(NCC(=O)O)c2)c(OC)c1`: 44.7 ± 2.4% and -33.5 ± 120%.
